Assay outcomes deposited in PubChem by National Center for Advancing Translational Sciences (NCATS).
This is a sample that favours compounds with a hit; in the whole collection about 15% have one here.
SARS PLP yeast = SARS-CoV PLP inhibition in yeast; S. cerevisiae expressing SARS-CoV PLpro, growth rescue; 330,000 compounds, 0.19% hits; AID 485353; Potency, µM (series often up to 32.9 µM), inactives show at the top dose activity, positive = growth rescue, actives largely listed as activators; calls by dose curve; also: potency is read from the fitted curve at half-maximal effect; 0% is about no effect; nearly all actives have a fitted effect of over 55% in size
Pf growth 48h = inhibits P. falciparum growth in the first generation, 48 h; P. falciparum luciferase growth in erythrocytes, 48 h; Potency, µM (series often up to 28.7 µM), inactives show at the highest dose activity change, negative = inhibition, usual class: inhibitors; 310,000 compounds, 5.9% hits; AID 504832; also: potency is read from the fitted curve at half-maximal effect; % is scaled to controls: 0 for no effect and ±100 for the full control effect
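Parasite viability was followed by luminescence of a genomically integrated firefly luciferase. Cultures held 0.1% parasitemia at 2% hematocrit (final), incubated under 5% CO2 at 37 C.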
Sm TGR inh = S. mansoni TGR enzyme inhibition | Q962Y6 | purified TGR, DTNB reduction, TNB absorbance 405 nm | Potency, µM (doses to about 114 µM), without a hit: top-dose activity change, negative = inhibition, most hits filed as inhibitors | 360,000 compounds, 3% hits; also: potency is read from the fitted curve at half-maximal effect; % is scaled to controls: 0 for no effect and ±100 for the full control effect; nearly all actives have a fitted effect of over 60% in size
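First, TGR (20 nM dispensed) and NADPH were mixed with compound. Second, a 15 min room-temperature incubation followed. Third, further NADPH and then DTNB were added to start the reaction. Finally, TNB absorbance was monitored kinetically.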
HCV inh = blocks hepatitis C virus; Huh7.5.1 HCVcc-Cre infection, luciferase reporter, 44 h; Potency, µM (top dose mostly 41.8 µM), for inactives: at the top dose activity change, negative = inhibition, most hits filed as inhibitors; 340,000 compounds, 3.4% hits; also: potency is read from the fitted curve at half-maximal effect; % is scaled to controls: 0 for no effect and ±100 for the full control effect
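Compounds are dispensed onto cells plated 4 h earlier at 1,000 per well, with HCVcc-Cre virus (about 0.5 moi) added next. Following 44 h of culture, luminescent signal is measured for 15 sec after 15 min with substrate at room temperature.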
HCMV antiviral = blocks human cytomegalovirus replication; 410,000 compounds, 4.5% hits; activity change, negative = inhibition, % at 57.5 µM; AID 1259415; HFF cells, HCMV-luciferase reporter, 72 h; active compounds read low; in the data active = activity change below about -60%; inconclusive = no clear call, values can overlap the other calls; inactive = above about -39%; also: % is scaled to controls: 0 for no effect and ±100 for the full control effect
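Steps: HFFs plated, 16 h 37C; compounds added; HCMV-luciferase added to MOI 1 PFU/cell; 72 h 37C; OneGlo reagent, 5 min room temperature; luminescence read, normalized to controls.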
Pf growth 96h = inhibits malaria parasite growth, 96 h | 320,000 compounds, 6.9% hits | P. falciparum luciferase reporter growth, 96 h | Potency, µM (highest dose often 28.7 µM), for inactives: top-dose activity change, negative = inhibition, actives largely listed as inhibitors; also: potency is read from the fitted curve at half-maximal effect; % is scaled to controls: 0 for no effect and ±100 for the full control effect
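96 h incubation, 37 C, 5% CO2, of luciferase-reporter P. falciparum-infected RBCs (2% hematocrit, 0.05% parasitemia final) with test compounds; endpoint luminescence.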
Numbers without * were called inactive; ? = inconclusive; nt = no result shown. Unless noted, calls follow the shape of the dose curve; as a rule, active = well fitted curve in the direction sought with a large enough effect; inconclusive = small, poorly fitted or top-dose-only effect, or another doubt; inactive = no such curve, though single readings can be large; an effect the other way counts as inactive or inconclusive.

SMILES	SARS PLP yeast	Pf growth 48h	Sm TGR inh	HCV inh	HCMV antiviral	Pf growth 96h
N#CC1=C(N)C(C#N)(C#N)C(c2cccnc2)C2CCCC=C12 (stereo not given)	-5%	-2%	-26%	nt	nt	-11%
CN1CCn2cnc(C(=O)Nc3ccc(CNC(=O)OC(C)(C)C)cc3)c2C1=O	nt	nt	nt	nt	-9	nt
O=C(Nc1ccc2oc(-c3ccncc3)nc2c1)c1ccc2c(c1)OCCO2	-5%	?	-14%	13%	?	9.3µM*
Cc1cc(C)cc(NC(=O)C[n+]2ccccc2)c1	0%	-1%	12%	14%	21	?
CCN(CC)C(=O)c1ccc2nc(-c3ccccc3)c(-c3ccccc3)nc2c1	-19%	-17%	-12%	3%	-24	35%
COc1ccccc1NC(=O)/C(C#N)=C/c1ccc(OCCN2CCOCC2)c(OC)c1	-5%	8%	0%	1%	nt	3%
COc1ccc(/C=C(\C#N)c2nc(-c3cc(Cl)ccc3OC)cs2)cc1	nt	nt	0%	nt	3	nt
COc1ccc(CCNc2c3ccccc3nc3ccccc23)cc1OC	-6%	1.5µM*	19%	?	-102*	1.9µM*
COc1ccc(CNC(=O)CSc2nc(-c3ccccc3)cc(-c3cccs3)c2C#N)cc1	7%	nt	9%	0%	-4	6.6µM*
CCCCn1c(-c2ccc(F)c(F)c2)nc2cc3[nH]c(=O)c(C(C)C)nc3cc21	6%	-80%	-15%	?	-7	?
CN(C)CCCNc1cc(O)c2ncccc2c1	5%	4.1µM*	-22%	nt	-78*	4.7µM*
COc1cc2c(cc1OC)C(c1c(O)n(CCc3ccccc3)c(=S)[nH]c1=O)NCC2 (stereo not given)	-1%	0%	1%	-9%	-64*	6%
COc1ccccc1-c1cc(C(=O)NCc2ccccc2)c2c(-c3ccc(C)cc3)[nH]nc2n1	nt	nt	-1%	nt	-14	nt
COCCNC(=S)N/N=C/c1ccc(N2CCOCC2)cc1	-9%	79%	-18%	-29%	-97*	88%
Oc1ccccc1/C=N/Nc1nccnc1Cl	-33%	nt	0%	?	-100*	-11%
CCN1CCN(c2nc(-c3ccccn3)nc3ccccc23)CC1	6%	?	6%	-24%	-29	?
COc1cccc2c(=O)n(CC(=O)NCCc3ccccc3)ccc12	-1%	1.9µM*	4%	-1%	-23	3.3µM*
Cc1nc2ccccc2c2oc(C(=O)NCCCN3CCCC3=O)cc12	-3%	4%	-3%	-27%	-14	?
Cc1cc(C)c2oc(C(=O)N(Cc3ccccc3)C3CCS(=O)(=O)C3)cc(=O)c2c1 (stereo not given)	0%	-22%	8%	20%	2	?
Cc1cc(C)n(-c2nc(SCCN(C)C)c3c4c(sc3n2)CCCC4)n1	-11%	?	5%	?	-33	12µM*
c1ccc(Cc2nnc3sc(-c4ccncc4)nn23)cc1	-2%	4%	-3%	-17%	?	8%
COc1cccc(-c2nn3c(-c4ccccn4)nnc3s2)c1	2%	nt	2%	-13%	8	59%
Cn1c(=O)c2c(nc(NCc3ccc4c(c3)OCO4)n2Cc2ccc(F)cc2)n(C)c1=O	-3%	12µM*	6%	11µM*	-34	13µM*
Cc1onc(-c2ccccc2)c1C(=O)Nc1cccc(S(=O)(=O)N2CCCCC2)c1	-6%	nt	nt	-8%	-7	nt
Nn1cnc2scc(-c3ccc(Cl)cc3)c2c1=O	0%	4%	-10%	4%	-31	5.2µM*
SMILES	SARS PLP yeast	Pf growth 48h	Sm TGR inh	HCV inh	HCMV antiviral	Pf growth 96h
CCOC(=O)C1=C(c2ccccc2)NC(SCC)=C(C#N)C1c1cccnc1 (stereo not given)	-1%	?	-4%	-5%	?	8.3µM*
CCN(CC)c1ccc2nc3ccccc3[n+](CC)c2c1	-15%	0%	?	6.3µM*	nt	?
COc1ccc(/C=N/NC(=O)c2cccnc2)cc1CN1CCCc2ccccc21	-2%	?	-2%	-17%	-13	-17%
COc1ccc(S(=O)(=O)NC(=O)C2(C)CCN2C(=O)Cc2ccccc2Cl)cc1 (stereo not given)	nt	nt	nt	nt	2	nt
CCOC(=O)C1C2C=CC3(CN(C4CCCC4)C(=O)C13)O2 (stereo not given)	-1%	7%	2%	1%	-9	9%
CCOc1ccc(C=C2C(=O)NC(=S)NC2=O)cc1OCC	nt	nt	nt	-13%	-29	nt
CCOC(=O)Nc1ccc2c(c1)N(C(=O)CN)c1ccccc1CC2	0%	12µM*	4%	?	-3	?
COC(=O)c1ccc(NC(=O)CC2C(=O)N(c3ccccc3)C(=O)N2Cc2cccs2)cc1 (stereo not given)	nt	nt	7%	nt	6	nt
COc1ccc2[nH]c3c(c2c1)[C@@H]1CCN2C(=O)CCC[C@H](C3)[C@H]12	9%	1%	-5%	2%	-61*	23%
O=C(Nc1ccccc1[N+](=O)[O-])c1cccnc1Cl	-21%	9%	0%	42%	-26	18%
O=C(Nc1ccc2c(c1)OCO2)C1CCN(Cc2cc3c(cc2O)OCO3)CC1	0%	?	2.8µM*	13%	33	-16%
S=C(NCc1ccco1)Nc1ccccc1Cl	0%	43%	7.9µM*	?	10	38%
